The sample as a whole holds a higher share of hits than the screen did.
Cruzain inh Det = cruzain (T. cruzi) inhibition with detergent | purified cruzain, Z-FR-AMC fluorescence, 0.01% Triton | Potency, µM, for the others: max response, negative = inhibition, usual class: inhibitors | 200,000 tested, 0.43% active;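 note: plate controls were neutral wells for no effect and buffer without enzyme for full effect; nearly all actives have a fitted effect of over 40% in size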
Target sequence (P25779 123-467 limits assumed): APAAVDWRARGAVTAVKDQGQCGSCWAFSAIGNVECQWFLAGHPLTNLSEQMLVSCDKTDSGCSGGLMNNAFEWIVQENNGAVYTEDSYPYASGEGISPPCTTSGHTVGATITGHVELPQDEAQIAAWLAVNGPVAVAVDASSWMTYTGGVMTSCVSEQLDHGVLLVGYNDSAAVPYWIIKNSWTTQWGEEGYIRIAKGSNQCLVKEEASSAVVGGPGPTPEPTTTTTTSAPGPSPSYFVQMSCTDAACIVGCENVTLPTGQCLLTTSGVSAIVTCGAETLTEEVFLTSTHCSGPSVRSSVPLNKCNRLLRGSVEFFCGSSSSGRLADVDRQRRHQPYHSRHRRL
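Sodium acetate buffer (100 mM, pH 5.5) containing 5 mM DTT and 0.01% Triton X-100 hosted 1.5 nM cruzain and test compound for 15 min at room temperature. Cleavage of 2 uM Z-FR-AMC was then tracked by fluorescence.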
Giardia FBPA inh-1 = Giardia lamblia aldolase inhibition; AID 2451; purified Giardia FBPA; Potency, µM (highest dose often 59.6 µM), for the others: at the highest dose activity, negative = inhibition, most hits filed as inhibitors; A8B2U2; 290,000 tested, 0.71% active; note: nearly all actives have a fitted effect of over 55% in size
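Giardia FBPA (40 nM reagent) was preincubated 10 min at RT with compound (up to 57.5 uM final), then substrate plus GAPDH/TPI/NAD/arsenate coupling system with diaphorase/resazurin was added; resorufin fluorescence (525/598 nm) was read after 20 min.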
Cruzain noTriton = blocks cruzain activity in detergent-free assay. purified cruzain, Z-FR-AMC fluorescence, no detergent. Potency, µM, inactives show max response, negative = inhibition, actives largely listed as inhibitors. 200,000 tested, 2.3% active;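 note: plate controls were enzyme without inhibitor for no effect and buffer without enzyme for full effect; nearly all actives have a fitted effect of over 40% in size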
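Purified cruzain at 1.5 nM, pre-incubated 15 min with compound at room temperature in 100 mM sodium acetate pH 5.5, 5 mM DTT, 0.00005% Triton X-100. Reaction started with 2 uM Z-FR-AMC; AMC fluorescence increase over 60 s gives rate.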
Giardia growth = blocks growth of Giardia lamblia trophozoites. shares compounds with Giardia FBPA inh-1. Giardia lamblia trophozoite growth inhibition. Potency, µM (doses to about 57.5 µM), for inactives: top-dose activity change, negative = inhibition, usual class: inhibitors. 1,500 tested, 5% active. AID 2785;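 note: trophozoites exposed to compound for 48 h at 37 °C; nearly all actives have a fitted effect of over 70% in size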
Mammal cell tox = counter-screen for Giardia aldolase inhibitors: mammalian cell toxicity; mammalian cell viability counter-screen, qHTS; 1,500 tested, 4% active; Potency, µM (doses to about 57.5 µM), for inactives: at the top dose viability change, negative = toxicity, usual class: inhibitors; shares compounds with Giardia FBPA inh-1;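 note: Chinese hamster ovary cells used as mammalian cytotoxicity surrogate; viability measured as cellular ATP by luminescence; compound exposure lasted 48 h before reading; nearly all actives have a fitted effect of over 60% in size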
Giardia FBPA inh-2 = confirmation of Giardia fructose-bisphosphate aldolase inhibitors; 1,500 tested, 5% active; shares compounds with Giardia FBPA inh-1; purified Giardia aldolase enzyme activity, qHTS; Potency, µM (doses to about 57.5 µM), for inactives: top-dose activity change, negative = inhibition, usual class: inhibitors; note: nearly all actives have a fitted effect of over 45% in size
Rabbit FBPA inh = rabbit FBP aldolase inhibition by Giardia aldolase hits. shares compounds with Giardia FBPA inh-1. Rabbit muscle FBPA enzyme inhibition, selectivity counter-screen. Potency, µM (highest dose often 57.5 µM), without a hit: at the highest dose activity, negative = inhibition, most hits filed as inhibitors. 1,500 tested, 4% active. AID 2794; note: nearly all actives have a fitted effect of over 60% in size
Target sequence (P00883 whole entry, looked up): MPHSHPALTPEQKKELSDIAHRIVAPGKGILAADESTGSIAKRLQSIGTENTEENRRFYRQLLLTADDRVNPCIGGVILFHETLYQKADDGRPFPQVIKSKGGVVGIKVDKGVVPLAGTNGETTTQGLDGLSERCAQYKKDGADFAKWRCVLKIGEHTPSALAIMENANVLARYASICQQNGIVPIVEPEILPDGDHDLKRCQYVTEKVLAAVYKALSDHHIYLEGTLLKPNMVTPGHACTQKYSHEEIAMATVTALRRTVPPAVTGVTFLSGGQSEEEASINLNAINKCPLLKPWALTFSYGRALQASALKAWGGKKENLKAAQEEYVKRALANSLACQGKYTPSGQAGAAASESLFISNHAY
GAPDH counter = counter-screen for Giardia aldolase inhibitors: GAPDH coupling enzyme; 1,500 tested, 6% active; shares compounds with Giardia FBPA inh-1; GAPDH coupling enzyme counterscreen, biochemical, qHTS; Potency, µM (doses to about 57.5 µM), without a hit: top-dose activity change, negative = inhibition, actives largely listed as inhibitors; note: nearly all actives have a fitted effect of over 55% in size
An asterisk follows results filed as active; [ ] = another dose, or the depositor's remark. Calls come from the whole dose curve; as a rule, active = well fitted curve in the direction sought with a large enough effect; inconclusive = small, poorly fitted or top-dose-only effect, or another doubt; inactive = no such curve, though single readings can be large; an effect the other way counts as inactive or inconclusive. Unless noted, % is set by controls: 0 for no effect and ±100 for the full control effect; potency is the fitted concentration of half-maximal effect.

For C=C1CCN(C(Cc2ccccc2)C(=O)NC2CCN(Cc3ccccc3)CC2)S(=O)(=O)c2ccccc21 (stereo not drawn) the results were Giardia FBPA inh-1 4%.
Screening Cc1ccc(C(=O)Nc2ncc([N+](=O)[O-])s2)cc1 returned Giardia FBPA inh-1 16µM*, Giardia growth inconclusive, Mammal cell tox 40µM*, Giardia FBPA inh-2 inconclusive, Rabbit FBPA inh 25µM* and GAPDH counter 28µM*.
Screening CCCC[C@]12Cc3cc(OC)c(OC)cc3C(O1)c1c(cc(-c3ccccc3)oc1=O)O2 returned Giardia FBPA inh-1 13%[12.9 µM].
Screening COc1ccc(C(=O)NC(=S)N2CCOCC2)cc1Br returned Giardia FBPA inh-1 16µM*, Giardia growth inconclusive, Mammal cell tox -2%, Giardia FBPA inh-2 -2%, Rabbit FBPA inh 5% and GAPDH counter 7%.
Screening N#C/C(=C\c1ccc(-c2ccc(Cl)c(C(=O)O)c2)o1)c1nc2ccccc2[nH]1 returned Cruzain inh Det -3% and Cruzain noTriton -5%.
For CCc1ccc(C(=O)COC(=O)C(NC(=O)C2CCC(C)CC2)C(C)C)cc1 (stereo not drawn) the results were Cruzain inh Det -15% and Cruzain noTriton -5%.
`O=C(CSc1ncnc2ccccc12)c1ccc2c(c1)OCCO2` gave Cruzain inh Det -6%, Giardia FBPA inh-1 -7% and Cruzain noTriton -5%.
`COc1ccc(CN2CCC(N3CC(C)OC(C)C3)CC2)c(OC)c1` (stereo not drawn) gave Giardia FBPA inh-1 inconclusive, Giardia growth 12%[38.3 µM], Mammal cell tox 10%, Giardia FBPA inh-2 3%, Rabbit FBPA inh 4% and GAPDH counter 16%.
For CCCCOP(=O)(OCCCC)C(Nc1ccccc1)c1ccc2c(c1)OCO2 (stereo not drawn) the results were Cruzain inh Det -12%, Giardia FBPA inh-1 -3% and Cruzain noTriton 6%.
C/C(=N\NC(N)=S)c1ccccc1 was read as Giardia FBPA inh-1 16µM*, Giardia growth 27%, Mammal cell tox 7%, Giardia FBPA inh-2 6%, Rabbit FBPA inh 5% and GAPDH counter 7%.
CCCNC(=O)OC[C@@H]1O[C@H](CCO/N=C(\C)CCN2CCc3nc(CC)c(CC)cc3C2)C=C[C@@H]1Oc1ccc(OC)cc1 was read as Giardia FBPA inh-1 -7%[12.9 µM].
COc1ccc(C2CC(=O)N3CN(c4ccccc4F)CSC3=C2C#N)cc1OC (stereo not drawn) was read as Cruzain inh Det 1%, Giardia FBPA inh-1 2.8µM*, Cruzain noTriton 2%, Giardia growth inconclusive, Mammal cell tox 5%, Giardia FBPA inh-2 inconclusive, Rabbit FBPA inh 32µM* and GAPDH counter inconclusive.
Screening Cc1cc(C)c2c(CC(=O)Nc3ccc(S(=O)(=O)N4CCCCC4)cc3)coc2c1 returned Cruzain inh Det -7% and Cruzain noTriton inconclusive.
For CC1Cc2ccccc2N1c1ncnc2c1nnn2Cc1ccccc1 (stereo not drawn) the results were Cruzain inh Det -24%, Giardia FBPA inh-1 0% and Cruzain noTriton inconclusive.
`COC(=O)Cc1[nH]n(-c2nc3ccccc3s2)c(=O)c1C(C)=Nc1ccc(Cl)cc1` gave Giardia FBPA inh-1 16µM*, Giardia growth inconclusive, Mammal cell tox -24%, Giardia FBPA inh-2 3%, Rabbit FBPA inh 18% and GAPDH counter 13%.
CC(C)COc1ccc(C(=O)Nc2onc3c2CCCC3)cc1 was read as Cruzain inh Det -1% and Cruzain noTriton 5%.
Screening Cc1ccc(-n2c(=O)c3oc4ccccc4c3n(Cc3ccccc3)c2=O)cc1C returned Cruzain inh Det -1% and Cruzain noTriton -8%.
Screening Cc1ccc2oc(=O)c(/C=C(\O)C(C)(C)C)nc2c1 returned Giardia FBPA inh-1 -25%.
O=C(O)CCC(=O)c1cccc2ccccc12 was read as Cruzain inh Det -2%, Giardia FBPA inh-1 9% and Cruzain noTriton -9%.
Cc1cc(OC(C)C(=O)N(Cc2ccco2)Cc2ccco2)cc(C)c1Cl (stereo not drawn) was read as Cruzain inh Det -8% and Cruzain noTriton 13%.
For CCOC(=O)CCc1c(C)nc(-n2[nH]c(C)c(CCO)c2=O)[nH]c1=O the results were Giardia FBPA inh-1 14µM*, Giardia growth 5%[10.4 µM], Mammal cell tox 0%, Giardia FBPA inh-2 -4%, Rabbit FBPA inh 5% and GAPDH counter -1%.
`COc1cccc(NC(=S)Nc2ccc(O)cc2)c1` gave Giardia FBPA inh-1 18µM*, Giardia growth 19%, Mammal cell tox 2%, Giardia FBPA inh-2 -24%, Rabbit FBPA inh -15% and GAPDH counter -19%.
`Cc1cc(C2=NNC(=NC3CC3)SC2)c(C)n1-c1ccccc1F` gave Cruzain inh Det -7%, Giardia FBPA inh-1 -5% and Cruzain noTriton inconclusive.
For COc1ccc(Br)cc1/C=N/NC(=O)CNC(=O)/C=C/c1ccccc1 the results were Cruzain inh Det -4%, Giardia FBPA inh-1 -17% and Cruzain noTriton inconclusive.
`Cc1csc2nc(-c3cccc(NC(=O)c4cccc(F)c4)c3)cn12` gave Cruzain inh Det -6% and Cruzain noTriton inconclusive.
`Cc1cc2ncn(CC(=O)O)c2cc1C` gave Cruzain inh Det -1% and Cruzain noTriton 1%.
Screening N#CCCN(Cc1cccnc1)C(=S)NC(=O)c1ccc(S(=O)(=O)N2CCCC2)cc1 returned Giardia FBPA inh-1 7.9µM*, Giardia growth 10%, Mammal cell tox 7%, Giardia FBPA inh-2 -2%, Rabbit FBPA inh 5% and GAPDH counter 12%.
Screening C=C(CC(=O)O)C(=O)O (tested in a mixture with another compound) returned Cruzain inh Det -3% and Cruzain noTriton -3%.
`O=C(NCc1ccccc1)c1cnc(N2CCCCC2)c2ccccc12` gave Cruzain inh Det -6% and Cruzain noTriton -11%.
Cc1ccc(NC(=O)CN(C)C(=O)CSc2nncn2C)cc1 was read as Cruzain inh Det 4%, Giardia FBPA inh-1 5% and Cruzain noTriton -2%.
`O=CN1CCN(C(=S)NC(=O)c2ccc(Cl)cc2)CC1` gave Giardia FBPA inh-1 10µM*, Giardia growth -5%[38.3 µM], Mammal cell tox 10%, Giardia FBPA inh-2 2%, Rabbit FBPA inh 5% and GAPDH counter -7%.

Source: PubChem
